From PubChem BioAssay AID1259421 (Broad Institute, 2018)
Several values for one entry are separate records, joined by “and”; a condition that tells them apart may be missing. Equal values may be shown once. The whole screen tested about 6,400 compounds, of which about 610 (9.5%) were called active. This is one part of a sample in which actives are shown more often than they occur. Cut-off read from the data, not from the text of the source: active = activity change below about -70%; inconclusive = no clear call, values can overlap the other calls; inactive = above that. A structure can be active in one record and inactive in another.

Assay: T. gondii ME49Luc in HeLa cells, luciferase assay, 72 h, no IFN-y (AID 1259421)
Conditions: stronger effect = lower value, concentration not given here
For `OC1C(O)C(O)C(O)C(O)C1O` (stereo not given), the activity change, negative = inhibition was 18.3% (inactive).
With `COc1cc2nccc(Oc3ccc(NC(=O)Nc4cc(C)on4)c(Cl)c3)c2cc1OC` the activity change, negative = inhibition was -84.5% (active).
In the case of `Cc1cc(C)c(CNC(=O)c2cc(-c3ccc(CN4CCOCC4)cc3)cc3c2cnn3C2CCCC2)c(=O)[nH]1`, the activity change, negative = inhibition is reported as -31% (inactive).
With `CNC(=O)C1OC(n2cnc3c(NCc4cccc(I)c4)nc(Cl)nc32)C(O)C1O` (stereo not given) the activity change, negative = inhibition was -2.06% (inactive).
With `O=C(O)c1cc2occc2[nH]1` the activity change, negative = inhibition was 12% (inactive).
For `CCC1=C[C@@H]2CN(C1)Cc1c([nH]c3ccccc13)[C@@](C(=O)OC)(c1cc3c(cc1OC)N(C)[C@H]1[C@@](O)(C(=O)OC)[C@H](OC(C)=O)[C@]4(CC)C=CCN5CC[C@]31[C@@H]54)C2`, the activity change, negative = inhibition was -61.1% (inactive).
With `C[N+]1(C)C2CC(OC(=O)[C@@H](CO)c3ccccc3)CC1C1OC12` (stereo not given in full) the activity change, negative = inhibition was 4.33% (inactive) and 10.7% (inactive).
In the case of `CC(=O)N[C@H]1[C@H]([C@H](O)[C@H](O)CO)OC(C(=O)O)=C[C@@H]1N=C(N)N`, the activity change, negative = inhibition is reported as 10.9% (inactive).
For `CN1N=C(C(N)=O)CCC1=O`, the activity change, negative = inhibition was 5.39% (inactive).
With `CC(C)c1ccc2c(c1)CCC1[C@](C)(CN)CCC[C@]21C` (stereo not given in full) the activity change, negative = inhibition was 3.16% (inactive).
In the case of `COC(=O)C(c1ccccc1Cl)N1CCc2sccc2C1` (stereo not given), the activity change, negative = inhibition is reported as 6.54% (inactive).
In the case of `c1cnc2cc3c(cc2n1)C1CNCC3C1`, the activity change, negative = inhibition is reported as 5.57% (inactive).
For `COc1cccc(Nc2ncnn3ccc(CN4CC[C@@H](N)[C@H](O)C4)c23)c1`, the activity change, negative = inhibition was -86.2% (active).
For `C[C@H]1[C@H](C)CC[C@]2(C(=O)O)CC[C@]3(C)C(=CCC4[C@@]5(C)C[C@@H](O)[C@H](O)[C@@](C)(CO)C5[C@H](O)C[C@]43C)[C@H]12` (stereo not given in full), the activity change, negative = inhibition was -87.6% (active).
With `CC(=O)[C@@]12OC(C)(c3ccccc3)O[C@@H]1C[C@H]1[C@@H]3CCC4=CC(=O)CC[C@]4(C)[C@H]3CC[C@@]12C` (stereo not given in full) the activity change, negative = inhibition was -52.9% (inactive).
For `C=C1C2CC[C@@]3(C)[C@H](c4ccoc4)OC(=O)C[C@]13O[C@H]1CC(=O)C(C)(C)[C@H](C(O)C(=O)OC)[C@@]21C` (stereo not given in full), the activity change, negative = inhibition was -2.51% (inactive).
In the case of `COc1ccc(/C=C\c2cc(OC)c(OC)c(OC)c2)cc1OP(=O)(O)O`, the activity change, negative = inhibition is reported as -67.2% (inactive).
In the case of `C=CC(=O)Nc1cccc(Nc2nc(Nc3ccc(N4CCN(C(C)=O)CC4)cc3OC)ncc2C(F)(F)F)c1`, the activity change, negative = inhibition is reported as 15.7% (inactive).
In the case of `CC1(C)CC[C@]2(C(=O)O)CC[C@]3(C)C(=CCC4[C@@]5(C)CC[C@@H](O)C(C)(C)C5CC[C@]43C)C2C1` (stereo not given in full), the activity change, negative = inhibition is reported as 10.1% (inactive).
For `CC(C)[C@H](CO)Nc1nc(Nc2cccc(Cl)c2)c2ncn(C(C)C)c2n1`, the activity change, negative = inhibition was -86% (active) and -72.5% (active).
With `N[C@@H](CSS(=O)(=O)O)C(=O)O` the activity change, negative = inhibition was 14.6% (inactive).
With `C[C@H]1[C@H](C)CC[C@]2(C(=O)O)CC[C@]3(C)C(=CC[C@@H]4[C@@]5(C)C[C@@H](O)[C@H](O)[C@@](C)(CO)[C@@H]5CC[C@]43C)[C@H]12` the activity change, negative = inhibition was -67.1% (inactive) and -6.04% (inactive).
For `CCC(=O)N1CCN(c2ccc(-n3c(=O)ccc4cnc5ccc(-c6cnc7ccccc7c6)cc5c43)cc2C(F)(F)F)CC1`, the activity change, negative = inhibition was -56% (inactive).
In the case of `CC(C)c1nc(N(C)S(C)(=O)=O)nc(-c2ccc(F)cc2)c1/C=C/[C@@H](O)C[C@@H](O)CC(=O)O`, the activity change, negative = inhibition is reported as 15.1% (inactive) and -35.2% (inactive).
In the case of `COc1ccc(Cn2ccc3ccc(C(=O)NO)cc32)cc1`, the activity change, negative = inhibition is reported as 1.1% (inactive).
In the case of `CO[C@@]12[C@@H]3NC3CN1C1=C(C(=O)C(N)=C(C)C1=O)[C@@H]2COC(N)=O` (stereo not given in full), the activity change, negative = inhibition is reported as -81.9% (active) and -22.7% (inactive).
In the case of `CC1(C)CCC(c2ccc(Cl)cc2)=C(CN2CCN(c3ccc(C(=O)NS(=O)(=O)c4ccc(N[C@H](CCN5CCOCC5)CSc5ccccc5)c(S(=O)(=O)C(F)(F)F)c4)cc3)CC2)C1`, the activity change, negative = inhibition is reported as -89% (active).
In the case of `OCC1OC(n2cnc3c(NC4CCCC4)ncnc32)C(O)C1O` (stereo not given), the activity change, negative = inhibition is reported as 1.64% (inactive).
For `O=P(O)(O)C(Sc1ccc(Cl)cc1)P(=O)(O)O`, the activity change, negative = inhibition was 5.32% (inactive) and -0.0921% (inactive).
With `COC(=O)C1=C(C)NC(C)=C(C(=O)OC/C=C/c2ccccc2)C1c1cccc([N+](=O)[O-])c1` (stereo not given) the activity change, negative = inhibition was -14.8% (inactive).
In the case of `CC(=O)CC(=O)O`, the activity change, negative = inhibition is reported as -0.799% (inactive).
In the case of `Cc1[nH]c(/C=C2\C(=O)Nc3ccc(S(=O)(=O)N(C)c4cccc(Cl)c4)cc32)c(C)c1C(=O)N1CCN(C)CC1`, the activity change, negative = inhibition is reported as -35.8% (inactive).
In the case of `COC(=O)C[C@H]1C(C)(C)[C@@H](O)[C@@H]2CC3=C4CC(O)O[C@@H](c5ccoc5)[C@]4(C)CCC3[C@@]1(C)C2=O` (stereo not given in full), the activity change, negative = inhibition is reported as -4.18% (inactive).
With `CC[C@@H](C(=O)O)[C@@H]1O[C@@H]([C@@H](C)[C@H](O)[C@H](C)C(=O)[C@H](CC)[C@H]2O[C@]3(C=C[C@@H](O)[C@]4(CC[C@@](C)(C5CC[C@](O)(CC)[C@H](C)O5)O4)O3)[C@H](C)C[C@@H]2C)[C@@H](C)C[C@H]1C` (stereo not given in full) the activity change, negative = inhibition was -82.4% (active).
In the case of `OCc1ccc(O[C@@H]2O[C@@H](CO)[C@@H](O)[C@H](O)[C@H]2O)cc1`, the activity change, negative = inhibition is reported as -0.0846% (inactive).
For `C#C[C@]1(O)CC[C@H]2[C@@H]3CCc4cc(OC)ccc4[C@H]3CC[C@@]21C`, the activity change, negative = inhibition was 9.24% (inactive).
In the case of `Cc1cc(Cl)ccc1OCCCC(=O)NO`, the activity change, negative = inhibition is reported as -90% (active).
In the case of `C=C1C(=O)CC2CC3OC3(C)CCC3OC3(C)C[C@H](OC(C)=O)C1C2(C)C` (stereo not given in full), the activity change, negative = inhibition is reported as -76.2% (active).
In the case of `Cc1cccn2c(=O)c(-c3nn[nH]n3)cnc12`, the activity change, negative = inhibition is reported as 0.433% (inactive).
In the case of `C=CCn1c(=O)n(C2OC(CO)C(O)C2O)c2nc(N)[nH]c(=O)c21` (stereo not given), the activity change, negative = inhibition is reported as 0.162% (inactive).
For `CC(=O)[C@H]1CCC2C3CCC4=CC(=O)CC[C@]4(C)C3[C@H](OC(=O)CCC(=O)O)C[C@@]21C` (stereo not given in full), the activity change, negative = inhibition was -2.62% (inactive).
In the case of `N#C/C(=C\c1ccc(O)c(O)c1)C(=O)OCCc1cccs1`, the activity change, negative = inhibition is reported as 2.66% (inactive).
With `COc1ccc(/C=C/C(=O)c2cc(O)ccc2O)cc1` the activity change, negative = inhibition was 13.6% (inactive).
In the case of `CC(=O)OCC(=O)[C@@]12OC(C)(C)O[C@@H]1CC1C3C[C@H](F)C4=CC(=O)C=C[C@]4(C)[C@@]3(F)[C@@H](O)C[C@@]12C` (stereo not given in full), the activity change, negative = inhibition is reported as 8.91% (inactive) and 0.0222% (inactive).
With `CO[C@H]1C=CO[C@@]2(C)Oc3c(C)c(O)c4c(O)c(c5c(c4c3C2=O)NC2(CCN(CC(C)C)CC2)N=5)=NC(=O)/C(C)=C\C=C/[C@H](C)[C@H](O)[C@@H](C)[C@@H](O)[C@@H](C)[C@H](OC(C)=O)[C@@H]1C` the activity change, negative = inhibition was -31.1% (inactive).
In the case of `CCC(C)[C@H]1O[C@]2(CC[C@@H]1C)C[C@@H]1C[C@@H](C/C=C(\C)[C@@H](OC3C[C@H](OC)C(O[C@H]4C[C@H](OC)[C@@H](O)[C@H](C)O4)[C@H](C)O3)[C@@H](C)/C=C/C=C3\CO[C@@H]4[C@H](O)C(C)=C[C@@H](C(=O)O1)[C@]34O)O2` (stereo not given in full), the activity change, negative = inhibition is reported as -67.1% (inactive).
With `C[C@]12CCC(=O)C=C1CCC1C2C(=O)C[C@@]2(C)C1CC[C@]2(O)C(=O)CO` (stereo not given in full) the activity change, negative = inhibition was -0.365% (inactive) and 6.68% (inactive).
With `C=C(C)[C@@H]1CC[C@]2(CO)CC[C@]3(C)[C@H](CC[C@@H]4[C@@]5(C)CC[C@H](O)C(C)(C)[C@@H]5CC[C@]43C)[C@@H]12` the activity change, negative = inhibition was 19.1% (inactive).
For `C1CCN2C[C@@H]3C[C@H](CN4CCCC[C@@H]34)[C@H]2C1`, the activity change, negative = inhibition was 13.5% (inactive).
With `O=C(O[C@@H]1Cc2c(O)cc(O)cc2O[C@@H]1c1ccc(O)c(O)c1)c1cc(O)c(O)c(O)c1` the activity change, negative = inhibition was -0.0246% (inactive).
With `Cc1ccc2c(c1)C(=O)[C@]1(O)CCN(c3ccccc3)C1=N2` the activity change, negative = inhibition was 7.51% (inactive).
In the case of `NC(N)=NCCC[C@@H](N)C(=O)O`, the activity change, negative = inhibition is reported as 13.4% (inactive).
With `FC(F)(F)c1cc(CO[C@H]2CCCN[C@H]2c2ccccc2)cc(C(F)(F)F)c1` the activity change, negative = inhibition was -9.54% (inactive) and -89.9% (active).
With `COc1ccc(CCN2CCN(CCCc3ccccc3)CC2)cc1OC` the activity change, negative = inhibition was -27.2% (inactive).
With `COC1CC2CCC(C)C(O)(O2)C(=O)C(=O)N2CCCCC2C(=O)OC(C(C)CC2CCC(O)C(OC)C2)CC(=O)C(C)/C=C(\C)C(O)C(OC)C(=O)C(C)CC(C)/C=C/C=C/C=C/1C` (stereo not given) the activity change, negative = inhibition was 5.34% (inactive) and -8.87% (inactive).
With `COC(=O)C1CC2=CC(=O)CCC2(C)C23OC2CC2(C)C(CCC24CCC(=O)O4)C13` (stereo not given) the activity change, negative = inhibition was 3.98% (inactive).
With `CC(C)[C@H]1C(=O)N[C@@H](CCCN=C(N)N)C(=O)NCC(=O)N[C@@H](CC(=O)O)C(=O)N[C@H](Cc2ccccc2)C(=O)N1C` the activity change, negative = inhibition was 33.3% (inactive).
In the case of `CN(C)[C@@H]1CCc2[nH]c3ccc(NC(=O)c4ccc(F)cc4)cc3c2C1`, the activity change, negative = inhibition is reported as 0.289% (inactive) and 6.81% (inactive).
For `O=c1[nH]c2cc(Cl)c(Cl)c([N+](=O)[O-])c2[nH]c1=O`, the activity change, negative = inhibition was 7.55% (inactive).
For `CC[C@]1(O)CC2CN(CCc3c([nH]c4ccccc34)[C@@](C(=O)OC)(c3cc4c(cc3OC)N(C)[C@H]3[C@@](O)(C(=O)OC)[C@H](OC(C)=O)[C@]5(CC)C=CCN6CC[C@]43[C@@H]65)C2)C1` (stereo not given in full), the activity change, negative = inhibition was -90.8% (active).
In the case of `Nc1nc(F)nc2c1ncn2[C@@H]1O[C@H](CO)[C@@H](O)[C@@H]1O`, the activity change, negative = inhibition is reported as -26.8% (inactive).
With `Fc1cc(-c2cccc3ncc(-c4cnn(C5CCNCC5)c4)nc23)cc(F)c1CN1CCOCC1` the activity change, negative = inhibition was 6.9% (inactive).
With `CCN(CC)CCCC(C)Nc1nc(C)cc(Nc2ccc3nc(C)cc(N)c3c2)n1` (stereo not given) the activity change, negative = inhibition was -14.9% (inactive).
In the case of `O=[N+]([O-])c1nccn1CC(O)CN1CCCCC1` (stereo not given), the activity change, negative = inhibition is reported as -0.914% (inactive).
With `CN1[C@@H]2CC[C@@H]1CC(OC(c1ccccc1)c1ccccc1)C2` (stereo not given in full) the activity change, negative = inhibition was 11.3% (inactive).
With `N#CC[C@H](C1CCCC1)n1cc(-c2ncnc3[nH]ccc23)cn1` the activity change, negative = inhibition was 27.9% (inactive) and 17.6% (inactive).
With `Cc1cc2nc3c(=O)[nH]c(=O)nc-3n(CC(O)C(O)C(O)CO)c2cc1C` (stereo not given) the activity change, negative = inhibition was 28.7% (inactive) and -4.94% (inactive).
With `CCCNC(C)C(=O)Nc1ccccc1C` (stereo not given) the activity change, negative = inhibition was 37.2% (inactive) and -79.6% (active).
With `C[C@]12C[C@H](O)[C@H]3[C@@H](CCC4=CC(=O)CC[C@@]43C)[C@@H]1CC[C@@H]2C(=O)CO` the activity change, negative = inhibition was 1.69% (inactive).
For `COc1ccccc1S(=O)(=O)Nc1ccc2c(c1)CN(C)C(=O)N2`, the activity change, negative = inhibition was 28.4% (inactive).
